The values below come from PubChem BioAssay (Tox21).

Structures are written as SMILES. “And” between values parts separate entries of the source, which are not always exact repeats. Equal entries are not always repeated. Inconclusive results are not listed. A structure can be active in one record and inactive in another. The source made the active and inactive calls. Unless noted, calls come from the whole dose curve; as a rule, active = well fitted curve in the direction sought with a large enough effect in the repeat runs; inconclusive = weak or mixed curves; inactive = no such curve, though single readings can be large; an effect the other way counts as inactive or inconclusive.

Assay [1] is described as follows: qHTS assay to identify small molecule antagonists of the glucocorticoid receptor (GR) signaling pathway - cell viability counter screen (AID 720693). Note: nearly all actives have a fitted effect of over 55% in size. For orientation: qHTS replaces the single test concentration by a dilution series.
A short description of assay [2]: qHTS assay for identifying genotoxic compounds that show differential cytotoxicity against isogenic chicken DT40 cell lines with known DNA damage response pathways - wild type cell line (AID 743012). Note: nearly all actives have a fitted effect of over 60% in size. Note: potency is the fitted concentration of half-maximal effect. The method in brief:
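Endpoint: CellTiter-Glo luminescence, 30 min RT. Cells: wild type DT40, 300/well. Exposure: compounds in DMSO, 40 h, 37 C/5% CO2, after ~0.5 h pre-incubation.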

The nature of assay [3]: qHTS assay for identifying genotoxic compounds that show differential cytotoxicity against isogenic chicken DT40 cell lines with known DNA damage response pathways - Rev3 mutant cell line (AID 743014). Note: nearly all actives have a fitted effect of over 55% in size. Note: potency is the fitted concentration of half-maximal effect.
Assay [4] is described as follows: qHTS assay for identifying genotoxic compounds that show differential cytotoxicity against isogenic chicken DT40 cell lines with known DNA damage response pathways - Rad54/Ku70 mutant cell line (AID 743015). Note: nearly all actives have a fitted effect of over 60% in size. Note: potency is the fitted concentration of half-maximal effect.
Assay [5] can be described thus: qHTS assay to identify small molecule antagonists of the androgen receptor (AR) signaling pathway - cell viability counter screen (AID 743033; note: nearly all actives have a fitted effect of over 45% in size; note: potency is the fitted concentration of half-maximal effect).
A short description of assay [6]: qHTS assay to identify small molecule antagonists of the androgen receptor (AR) signaling pathway using the MDA cell line - cell viability counter screen (AID 743041; note: nearly all actives have a fitted effect of over 45% in size). A digest of the protocol: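 qHTS viability read-out; MDA-kb2 AR-luc; R1881-stimulated; 16 h exposure at 37C, 0% CO2; CellTiter-Fluor, 30 min; fluorescence intensity.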
The nature of assay [7]: qHTS assay to identify small molecule antagonists of the thyroid receptor (TR) signaling pathway - cell viability counter screen (AID 743064). Note: nearly all actives have a fitted effect of over 50% in size. Note: potency is the fitted concentration of half-maximal effect. A digest of the protocol:
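Same-well viability check: GH3.TRE-Luc cells stimulated with 1 nM T3 alongside test compound for 23.5 h, followed by CellTiter-Fluor fluorescence.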

The target in assay [8] is Androgen receptor (Homo sapiens) (UniProt P10275). In words: qHTS assay to identify small molecule antagonists of the androgen receptor (AR) signaling pathway (AID 743035; active = well fitted inhibition curve with a large enough effect in the signal ratio in the repeat runs, not every such curve was filed as active; the % refers to the signal ratio). A digest of the protocol: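 R1881 agonist challenge of a HEK293 UAS-beta-lactamase AR reporter line in the presence of compound (16 h, 37C); signal taken as FRET fluorescence after 2 h with LiveBLAzer B/G substrate at room temperature.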
Androgen receptor (Homo sapiens), sequence (P10275 whole entry, looked up): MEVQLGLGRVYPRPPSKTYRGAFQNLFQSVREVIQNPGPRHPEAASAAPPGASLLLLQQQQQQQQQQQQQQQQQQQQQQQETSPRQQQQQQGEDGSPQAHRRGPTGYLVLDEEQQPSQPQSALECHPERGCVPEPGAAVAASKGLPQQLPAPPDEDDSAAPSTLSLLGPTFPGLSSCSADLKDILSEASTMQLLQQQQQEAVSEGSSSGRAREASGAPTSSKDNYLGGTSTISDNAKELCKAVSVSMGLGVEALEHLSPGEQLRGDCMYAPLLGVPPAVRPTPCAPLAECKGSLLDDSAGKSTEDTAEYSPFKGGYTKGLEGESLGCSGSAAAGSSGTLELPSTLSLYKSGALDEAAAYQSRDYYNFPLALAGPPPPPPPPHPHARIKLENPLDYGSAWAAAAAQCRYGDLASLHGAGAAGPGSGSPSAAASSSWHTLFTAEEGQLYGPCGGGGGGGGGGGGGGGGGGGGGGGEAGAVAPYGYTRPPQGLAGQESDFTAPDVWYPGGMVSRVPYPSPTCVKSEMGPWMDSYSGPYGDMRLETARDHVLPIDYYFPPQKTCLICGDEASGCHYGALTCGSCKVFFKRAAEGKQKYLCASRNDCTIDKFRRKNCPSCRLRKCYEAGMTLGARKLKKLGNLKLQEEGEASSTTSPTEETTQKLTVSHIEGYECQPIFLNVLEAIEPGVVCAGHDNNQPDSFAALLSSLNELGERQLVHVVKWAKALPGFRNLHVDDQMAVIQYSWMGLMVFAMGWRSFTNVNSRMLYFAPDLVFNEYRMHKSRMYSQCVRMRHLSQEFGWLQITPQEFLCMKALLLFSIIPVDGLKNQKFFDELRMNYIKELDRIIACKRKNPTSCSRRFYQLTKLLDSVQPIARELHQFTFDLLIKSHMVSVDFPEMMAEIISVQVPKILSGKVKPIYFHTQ

Assay [9] has the same target. Description: qHTS assay to identify small molecule agonists of the androgen receptor (AR) signaling pathway (AID 743036; active = well fitted activation curve with a large enough effect in the signal ratio in the repeat runs, with a control signal flat, not every such curve was filed as active; the % refers to the signal ratio). The method in brief: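 Agonist activity was scored by beta-lactamase reporter fluorescence in stably transfected HEK293 cells exposed to compounds for 16 h at 37C and 5% CO2. Substrate loading took 2 h at room temperature.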
For assay [10] the target is unchanged. Description: qHTS assay to identify small molecule agonists of the androgen receptor (AR) signaling pathway using the MDA cell line (AID 743040; note: nearly all actives have a fitted effect of over 20% in size). A digest of the protocol: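 Agonist activity is measured as luciferase luminescence in human MDA-kb2 cells whose MMTV reporter responds to both AR and GR. Compounds in DMSO incubate 16 h at 37C, 0% CO2, and ONE-Glo is read after 30 min.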

For `O=S1(=O)CC=CC1`, the result in assay [1] was inactive. The Potency result in assay [2], in assay [3], in assay [4], in assay [5], in [6] and in assay [7] was “inactive” in each case.

With `C=C(C)C(=O)Nc1ccc(Cl)c(Cl)c1`, the call in [1] was inactive. Moreover, the Potency result in assay [2], in assay [3], in assay [4], in assay [6] and in [7] was “inactive” in each case.

Turning to `c1ccc2c(c1)ccc1ccccc12`, the result in assay [1] and in assay [8] was inactive. The Potency in assay [3] is 68.6 µM (active); in [4], 30.6 µM (active). The Potency entry in assay [9], in assay [10], in assay [6] and in assay [7] was “inactive” in each case.

`C[C@H]1C[C@H]2[C@@H]3CCC4=CC(=O)C=C[C@]4(C)[C@@]3(F)[C@@H](O)C[C@]2(C)[C@@]1(O)C(=O)CO`: the call in assay [1] was inactive. Also, the Potency entry in assay [2], in assay [5], in [6] and in [7] was “inactive” throughout. Also, the Potency is 27.3 µM (active) in assay [3]; “inactive and 68.6 µM (active)” in assay [4].

Turning to `COS(C)(=O)=O`, the compound was called inactive in assay [1]. The Potency entry in assay [2], in [3], in assay [4], in [5], in [6] and in assay [7] was “inactive” each time.

Regarding `O=C(Oc1ccccc1)c1ccccc1`, the compound was classed as inactive in [1]. For the same compound, the Potency result in [2], in assay [3], in assay [4], in assay [5], in [6] and in [7] was “inactive” in each case.

As for `Fc1ccc(Br)cc1`, the result in assay [1] was inactive. Further, the Potency entry in assay [2], in [3], in [4], in assay [5], in assay [6] and in [7] was “inactive” throughout.

Consider `OCc1cccnc1`, for which, in [1], the compound was called inactive. The Potency entry in assay [2], in [3], in assay [4], in assay [5], in [6] and in assay [7] was “inactive” throughout.

Turning to `O=c1[nH]c(=O)n([C@H]2C[C@H](O)[C@@H](CO)O2)cc1Br`, the compound was classed as inactive in assay [1]. Also, the Potency entry in assay [2], in assay [5], in [6] and in [7] was “inactive” in each case. In addition, the Potency in assay [4] is 11.9 µM (active) and 24.7 µM (active).

On to `CSCCC=O`, for which the outcome in [1] was inactive. The Potency entry in assay [2], in assay [4], in assay [5], in [6] and in [7] was “inactive” each time.

For `OCC(CO)(CBr)CBr`, the call in assay [1] was inactive. Moreover, the Potency entry in assay [2], in assay [3], in assay [4], in [5], in assay [6] and in assay [7] was “inactive” in each case.

As to `CC(C)c1ccc(S(=O)(=O)O)cc1`, the compound was called inactive in [1]. Moreover, the Potency result in [2], in [3], in [4], in assay [5], in assay [6] and in [7] was “inactive” throughout.

For `CN(C)CCOCCN(C)C`, in [1], the compound was classed as inactive. For the same compound, the Potency result in assay [2], in [3], in [4], in assay [5], in assay [6] and in assay [7] was “inactive” in each case.

`CCCCCCCCCCCCCCCO`: the compound was called inactive in assay [1]. The Potency result in [2], in assay [3], in assay [4], in [5], in assay [6] and in assay [7] was “inactive” each time.

Take `Cc1occc(=O)c1O`: the compound was classed as inactive in assay [1]. For the same compound, the Potency result in assay [2], in assay [3], in assay [4], in [5], in assay [6] and in [7] was “inactive” each time.

For `OC[C@H]1O[C@@](CO)(O[C@H]2O[C@H](CO)[C@@H](O)[C@H](O)[C@H]2O)[C@@H](O)[C@@H]1O`, the outcome in [1] was inactive. The Potency entry in assay [2], in assay [3], in assay [4], in [5], in assay [6] and in [7] was “inactive” each time.

As for `O=C(O)c1cc(O)c(O)c(O)c1`, in [1], the outcome was inactive. For the same compound, the Potency in [2] is 26.6 µM (active) and 30.9 µM (active); in [3] it was 26.6 µM (active) and 24.6 µM (active); in assay [4] it was 27.6 µM (active); in [7] it was “inactive and 55 µM (active)”. Moreover, the Potency result in assay [5] and in assay [6] was “inactive” throughout.

With `Nc1ccccc1[N+](=O)[O-]`, the compound was called inactive in [1]. Also, the Potency entry in assay [2], in [3], in assay [4], in assay [5], in assay [6] and in assay [7] was “inactive” each time.

Turning to `C#C[C@]1(O)CC[C@H]2[C@@H]3CCC4=CC(=O)CC[C@@H]4[C@H]3CC[C@@]21C`, the Potency result in assay [2] was “inactive and 30.6 µM (active)”; in [3] it was “inactive and 27.3 µM (active)”; in [4], 27.3 µM (active). For the same compound, the Potency result in assay [5] and in assay [6] was “inactive” in each case.

For `CCCCC(CC)COC(=O)CCCCC(=O)OCC(CC)CCCC` (centres undefined), the outcome in [1] was inactive. For the same compound, the Potency entry in [5], in [6] and in [7] was “inactive” in each case.

Regarding `CCCCCC(N)=O`, the outcome in assay [1] was inactive. In addition, the Potency entry in assay [2], in [3], in [4], in assay [5], in assay [6] and in [7] was “inactive” each time.

For the compound `COc1ccc(NC(C)=O)cc1N`, in assay [1], the outcome was inactive. Further, the Potency result in assay [2], in assay [3], in assay [4], in assay [5], in assay [6] and in assay [7] was “inactive” each time.

`NNc1nncc2ccccc12`: in assay [1], the compound was classed as inactive. In addition, the Potency in assay [5] was 21.9 µM (active).

`O=C(OCCOCCOC(=O)c1ccccc1)c1ccccc1`: the compound was called inactive in assay [1]. Moreover, the Potency entry in assay [2], in assay [4], in assay [5], in assay [6] and in assay [7] was “inactive” throughout.

For `CC1=C(C)S(=O)(=O)CCS1(=O)=O`, the compound was called inactive in assay [1] and in assay [8]. Also, the Potency is 68.6 µM (active) in assay [3]; 60 µM (active) and 61.1 µM (active) in assay [4]. Besides, the Potency result in assay [5], in assay [9], in [10], in [6] and in assay [7] was “inactive” each time.

For `C=CCOC(=O)c1ccccc1C(=O)OCC=C`, the compound was classed as inactive in [1]. Moreover, the Potency result in assay [2], in assay [4], in assay [5], in [6] and in assay [7] was “inactive” each time.

Consider `c1ccc2scnc2c1`, for which the compound was called inactive in assay [1]. The Potency result in [2], in assay [3], in assay [4], in assay [5], in assay [6] and in assay [7] was “inactive” throughout.

For `CCCCCCCCCCCCS`, the result in assay [1] was inactive. Moreover, the Potency entry in assay [2], in [3], in [4], in assay [5], in assay [6] and in [7] was “inactive” each time.

For `CC1CCC2CC1C2(C)C` (centres undefined), the compound was called inactive in assay [1]. The Potency entry in [2], in assay [3], in assay [4], in assay [5], in assay [6] and in [7] was “inactive” each time.

Turning to `Cc1ccc2oc(=O)ccc2c1`, in assay [1], the result was inactive. Also, the Potency result in [2], in [3], in assay [4], in assay [5], in assay [6] and in assay [7] was “inactive” each time.

Consider `CCCCCCCCCCCCOCCO`, for which the result in assay [1] was inactive. Besides, the Potency entry in assay [4], in assay [9], in [10], in assay [6] and in assay [7] was “inactive” in each case.
